Experimental data taken from PubChem BioAssay AID651820 (National Center for Advancing Translational Sciences (NCATS), 2012).
Among all 340,000 compounds or so, about 12,000 (3.5%) were called active. About 18% were inconclusive and are not listed. The full list was thinned out, with actives kept by preference. Values without a mark were called inactive. Calls come from the whole dose curve; as a rule, active = well fitted inhibition curve with a large enough effect; inconclusive = small, poorly fitted or top-dose-only effect, or another doubt; inactive = no such curve, though single readings can be large or run the other way.

Assay: qHTS Assay for Inhibitors of Hepatitis C Virus (HCV)
Details: Huh7.5.1 HCVcc-Cre infection, luciferase reporter, 44 h; series mostly up to 41.8 µM; activity change, negative = inhibition: at the top concentration
Method in brief: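 HCVcc-Cre virus at an moi near 0.5 was added right after compound to cells cultured 4 h from seeding (1,000 cells/well). Luciferase activity was determined 44 h later, 15 min after substrate addition at RT.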
% is set by controls: 0 for no effect and ±100 for the full control effect; potency is the fitted concentration of half-maximal effect.

Row | Compound | activity change, negative = inhibition | Potency
1 | O=C(Cc1ccc([N+](=O)[O-])cc1)NCCc1ccc2c(c1)OCO2 | 3.93% | –
2 | O=C(NCC1CCCCC1)NCC1CCCCC1 | 21.3% | –
3 | CCOc1cc(NC(=O)c2ccco2)c(OCC)cc1NC(=O)COc1ccccc1 | -15.5% | –
4 | Cc1ccc(OC(=O)c2cc3ccccc3o2)cc1 | 4.88% | –
5 | O=C(NCC1CCCO1)c1ccc(S(=O)(=O)Nc2ccc(F)cc2)cc1 (stereo unspecified) | 9.57% | –
6 | Cn1c(N)c(C(=O)COC(=O)/C=C/c2cccc(C(F)(F)F)c2)c(=O)n(C)c1=O | 5.92% | –
7 | CCOC(=O)C1=C(c2ccc(OC)cc2)C(=O)c2ccccc2C1=O | – | 7.08 µM (active)
8 | O=C(NCC1CCCO1)c1cc2c(s1)CCCC2 (stereo unspecified) | -18.7% | –
9 | Fc1ccc2[nH]c3c(N4CCN(Cc5ccc6c(c5)OCO6)CC4)ncnc3c2c1 | – | 2.51 µM (active)
10 | c1c2c(cc3sc(N4CCCCC4)nc13)OCCO2 | -2.95% | –
11 | Cc1nn(-c2ccccc2)nc1C(=O)OCC(=O)N1CCCCC1C (stereo unspecified) | -26.6% | –
12 | Cc1ccc(-c2nc3c(cnn3-c3ccccc3)c(=O)o2)cc1 | 18.5% | –
13 | CC1CCCCN1CCCNC(=O)Cn1ncc2c([nH]c3ccccc32)c1=O (stereo unspecified) | 12.5% | –
14 | COc1ccc(S(=O)(=O)N2CCCCC2)cc1NC(=O)c1cc([N+](=O)[O-])ccc1N1CCOCC1 | – | 7.94 µM (active)
15 | COc1ccc(-c2cc(C(=O)N3CCN(c4ccc(F)cc4)CC3)no2)cc1 | – | 22.4 µM (active)
16 | CN(C)CCCCCN(C)Cc1cc2ccccc2o1 | – | 3.16 µM (active)
17 | Cc1ccc(C(=O)NNC(=O)CSc2nnc3ccccn23)cc1 | -0.421% | –
18 | CC/C(=C(/c1ccccc1)c1ccc(OCC[N+](C)(C)C)cc1)c1ccccc1 | 3.46% | –
19 | O=C(NCc1ccccc1)C1=C[C@@H](c2ccccc2)C[C@@H](OCCCCO)O1 | 6.06% | –
20 | N#CCCN(C(=O)COC(=O)c1ccc(S(=O)(=O)N2CCCCCC2)cc1)c1ccccc1 | -2.62% | –
21 | CC(=O)c1ccc(S(=O)(=O)N2CCN(c3nc4c(C)c(C)ccc4cc3C#N)CC2)cc1 | – | 10 µM (active)
22 | CCCCn1c(N)c(N(CC(C)C)C(=O)c2cccc(S(=O)(=O)N3CC(C)OC(C)C3)c2)c(=O)[nH]c1=O (stereo unspecified) | -10.1% | –
23 | O=C1CCCC2=C1C(c1ccccc1)n1c(s/c(=C/c3cccc(F)c3)c1=O)=N2 (stereo unspecified) | -3.9% | –
24 | COC(=O)CCc1sc(Nc2ccc(Br)cc2)nc1-c1ccc(OC)cc1 | 7.69% | –
25 | COc1ccc(C(=O)COC(=O)c2c(C)noc2C)cc1Cl | -8.16% | –
26 | O=C(Nc1ccccc1-c1ccccc1)c1cccs1 | -24.9% | –

Row | Compound | activity change, negative = inhibition | Potency
27 | CC(=O)CC(CC(=O)NC1CCCCC1)c1ccccc1 (stereo unspecified) | 4.7% | –
28 | CCN(C(=O)CSc1ncnc2c1cnn2-c1ccccc1)C1CCS(=O)(=O)C1 (stereo unspecified) | -22.6% | –
29 | CN(c1cccc(NC(=O)Nc2ccc(Cl)cc2)c1)S(C)(=O)=O | – | 10 µM (active)
30 | O=C(CNC(=O)c1ccccc1Br)NCCSc1ccc(Br)cc1 | -3.3% | –
31 | Cc1cc(C)c[n+](-c2nc3ccccc3nc2[N-]S(=O)(=O)c2cccs2)c1 | 0.641% | –
32 | Cc1ccc(CNC(=O)c2cccc3c2C(=O)c2ccc(N4CCC(C)CC4)cc2S3(=O)=O)cc1 | – | 10 µM (active)
33 | COCCn1cnnc1SCC(=O)Nc1cccc(S(=O)(=O)N2CCCCC2)c1 | -6.89% | –
34 | CCN(CC)S(=O)(=O)c1ccc(N2CCCC2)c(NC(=O)c2ccc([N+](=O)[O-])o2)c1 | – | 10 µM (active)
35 | CC(C)(C)c1ccc(SCCc2ccncc2)cc1 | – | 8.91 µM (active)
36 | O=C(/C=C/c1ccccc1[N+](=O)[O-])NCC1CCCO1 (stereo unspecified) | 11.4% | –
37 | CCCc1nnc(SCC(=O)Nc2ccc(C(=O)OCC)cc2)o1 | 10.9% | –
38 | Cc1ccc(OCC(=O)Oc2ccccc2[N+](=O)[O-])cc1 | 30.2% | –
39 | O=C(NNC(=O)c1cc(S(=O)(=O)N2CCCCC2)ccc1Cl)c1ccccc1O | -11.9% | –
40 | O=C(Nc1ccccc1C(=O)N1CCOCC1)c1ccc(CSc2ccccc2)cc1 | -26% | –
41 | COc1ccc(NC(=O)CN(C)C(=O)CC2CCCCC2)cc1 | -17.7% | –
42 | Cc1ccc(CNC(=O)c2ccc3c(c2)S(=O)(=O)c2ccccc2C3=O)cc1 | -24.7% | –
43 | O=c1c2c(nc3n1CCCCC3)sc1c(O)cccc12 | -3.44% | –
44 | CC(C)(C)n1nnnc1C(c1ccc(F)cc1)N1CCN(Cc2ccc3c(c2)OCO3)CC1 (stereo unspecified) | -0.102% | –
45 | COc1ccc(C(=O)NCC(=O)N/N=C/c2cccnc2)cc1 | 17.2% | –
46 | Cc1ccc(Nc2c3c(nc4ccccc24)CCC3)cc1 | -80.9% | –
47 | CCc1ccccc1OCC(=O)Nc1ccc(C)c(S(=O)(=O)N2CCCCCC2)c1 | – | 3.55 µM (active)
48 | COc1cc(OC)cc(C(=O)NCC(=O)OCC(=O)NC(C)CCc2ccccc2)c1 (stereo unspecified) | 4.6% | –
49 | CCOC(=O)C1(CCOc2ccccc2)CCN(Cc2cc(OC)c(O)cc2Cl)CC1 | – | 11.2 µM (active)
50 | Cn1c(=O)[nH]c(=O)c2c1nc(N1CCN(CCO)CC1)n2CCSc1nc2ccccc2s1 | 10.5% | –
51 | Cc1cc(C)cc(-c2nnc(SCC(=O)NC3CC3)o2)c1 | 0.418% | –
52 | C#CCOCCOCCOCCNc1nc(N2CCOCC2)nc(N2CCN(C(=O)[C@H](Cc3ccc(O)cc3)n3cc(CCO)nn3)CC2)n1 | 17.4% | –

Row | Compound | activity change, negative = inhibition | Potency
53 | O=C(CSc1nc2ccccc2c(=O)n1CCCO)N1CCc2ccccc21 | -6.38% | –
54 | O=C(O)c1ccc([N+](=O)[O-])cc1Sc1ccsc1 | 2.61% | –
55 | CC(=O)c1sc(NC(=O)CCCOc2ccccc2C)nc1C | -14.9% | –
56 | Cc1ccc(Nc2nc(-c3sc(NC(=O)c4ccccc4)nc3C)cs2)cc1 | -15.4% | –
57 | COc1ccc(C(CNC(=O)c2ccc(S(=O)(=O)Nc3ccccc3C)cc2)N2CCOCC2)cc1 (stereo unspecified) | -0.659% | –
58 | Cc1cc(C)cc(NC(=O)C(c2ccccc2)N2CCN(CC(=O)N3CCCC3)CC2)c1 (stereo unspecified) | -20.3% | –
59 | C#CCOCCOCCOCCNc1nc(N2CCN(C(=O)CCCCCCCCCCNC(=O)[C@H](CCCCN)n3cc(C)nn3)CC2)nc(N2CCN(C(=O)CCCCCCCCCCNC(=O)[C@H](CO)n3cc(CCCSC)nn3)CC2)n1 | 12.2% | –
60 | CC(=O)NC(C)c1nc2ccccc2n1Cc1ccccc1F (stereo unspecified) | 2.57% | –
61 | COc1ccc2oc(N)nc2c1 | 4.25% | –
62 | O=C1CCC/C=C\C[C@@H](CC(=O)N(CCO)Cc2ccccc2)C(=O)NCCO1 | -0.947% | –
63 | O=C(O)C(CCc1ccccn1)c1ccccc1 (stereo unspecified) | 2.66% | –
64 | CC(=O)c1c(C)[nH]c(C(=O)COc2ccc3c(C)cc(=O)oc3c2)c1C | -0.953% | –
65 | CSc1nccc(NC(=O)c2ccc(C(C)(C)C)cc2)n1 | – | 1.78 µM (active)
66 | CC(C)N(Cc1nnc(-c2ccc(Cl)cc2)o1)C(=O)C1=COCCO1 | -0.237% [at 8.37 µM] | –
67 | COc1ccc(C(=NN)c2ccc(OC)cc2)cc1 | 1.54% | –
68 | CC(=O)c1ccc(NC(=O)C2CCCN2S(=O)(=O)c2cccs2)cc1 (stereo unspecified) | 8.62% | –
69 | CC(OC(=O)CCCOc1ccccc1)C(=O)Nc1ccc(Cl)cn1 (stereo unspecified) | 18.5% | –
70 | Cc1nc2sc(C(c3ccco3)N3CCOCC3)c(O)n2n1 (stereo unspecified) | 0.269% | –
71 | Cc1ccc(C)c(OCC(=O)N2CCN(C(=O)c3ccco3)CC2)c1 | -2.2% | –
72 | O=C1C=CN2CCCC2CC1 (stereo unspecified) | -5.11% | –
73 | CCOC(=O)C1=C(C)N=C2c3ccccc3C(=O)C2C1c1ccc(Br)cc1 (stereo unspecified) | -21.8% | –
74 | COc1cccc(CSc2nc3nc(C)cc(C)n3n2)c1 | -14.8% | –
75 | COC(=O)c1c(-c2ccsc2)oc2ccc(-c3cc(OC)c(OC)c(OC)c3)cc12 | – | 12.6 µM (active)
76 | CC[C@]1(C(=O)OC)[C@H]2C(=O)N(Cc3ccccc3)C(=O)[C@H]2[C@H]2CN=C(SCc3ccc(C#N)cc3)N21 | -29.6% [at 8.37 µM] | –
77 | C[C@H](NS(=O)(=O)c1ccc(Cl)cc1)C(=O)OCC(=O)N1CCOCC1 | 9.77% | –
78 | COCCN(CCOC)C(=S)Nc1ccccc1Cl | -9.93% | –

Row | Compound | activity change, negative = inhibition | Potency
79 | COc1ccc(C(=O)N2CCN(c3ncccn3)CC2)cc1S(=O)(=O)N1CCOCC1 | 0.727% | –
80 | O=S(=O)([N-]c1nc2ccccc2nc1-[n+]1ccc(Cc2ccccc2)cc1)c1ccc(Br)s1 | – | 3.55 µM (active)
81 | CSc1nsc(SCC(=O)Nc2cc(C(=O)O)ccc2C)n1 | 28.5% | –
82 | Cc1ccc(C)c(NC(=O)COC(=O)c2nn(C)c(=O)c3ccccc23)c1 | 22.1% | –
83 | O=C(NCCN1CCOCC1)c1cccc(S(=O)(=O)Nc2ccc(F)cc2)c1 | 3.15% | –
84 | CC(=O)Nc1ccc(NC(=O)C(C)OC(=O)c2ccccc2C(=O)c2ccc(Cl)c([N+](=O)[O-])c2)cc1 (stereo unspecified) | – | 11.2 µM (active)
85 | Cc1nccn1CC(=O)N/N=C/c1ccc(O)c(O)c1 | 11.8% | –
86 | N#C/C(=C(/O)Cc1cccc2ccccc12)c1nc2ccccc2s1 | 13.7% | –
87 | CNC(=O)c1ccsc1NC(=O)c1ccc(S(=O)(=O)N2CCOCC2)cc1 | -5.81% | –
88 | CCC(=O)Nc1ccc(C(=O)N2CCN(C(=O)c3ccco3)CC2)cc1 | -5.83% | –
89 | CSCCC1NC(=O)N(CC(=O)Nc2cccc(S(=O)(=O)N3CCCCCC3)c2)C1=O (stereo unspecified) | – | 11.2 µM (active)
90 | Nc1ccc(Nc2ccccc2)cc1 | -12.8% | –
91 | CC(C)CN(C(=O)CSc1ncnc2sccc12)C1CCS(=O)(=O)C1 (stereo unspecified) | 8.24% | –
92 | COc1ccc(CCNC(=O)COc2cc(C)cc3oc(=O)c(C)c(C)c23)cc1OC | 24.8% | –
93 | CCOC(=O)C1CCCN(C(=O)CSc2nnc3nc(C)cc(C)n23)C1 (stereo unspecified) | -5.06% | –
94 | CCCOc1ccc(Cc2c(Cl)nc(SC)nc2NC)cc1 | – | 2.82 µM (active)
95 | CC(=O)Nc1ccc(Nc2c3ccccc3nc3ccccc23)cc1 | – | 7.08 µM (active)
96 | CN(O)C(=S)c1ccccc1 | -10.2% | –
97 | COc1ccccc1C(=O)c1ccccc1C(=O)c1ccccc1 | -3.41% | –
98 | CCCCNCCS(=O)(=O)NCc1ccccc1 | 9.37% | –
99 | Nc1cc(N)nc(SCC(=O)Nc2cccc(S(=O)(=O)N3CCCCC3)c2)n1 | 0.0012% | –
100 | COc1cccc(N(CC(=O)Nc2cccc(N(C)S(C)(=O)=O)c2)S(C)(=O)=O)c1 | -10.5% | –
101 | CC(Nc1nc(C(F)(F)F)nc2ccccc12)c1cccs1 (stereo unspecified) | – | 10 µM (active)
